This is an account of results in ChEMBL document CHEMBL3988442, “University of Dundee, Small-Polar-MMV Screening Library” (2021).

For some of these results: Measured potencies and affinities stand elsewhere.

What all share (design): scale not given: direction of the effect not stated beside the values
Experiment [1] addresses Protein translocase subunit SecA (Escherichia coli (strain K12)) (UniProt P10408). Kind of experiment: Assay to Identify E. coli SecA ATPase Inhibitors. The experiment is classed as functional. Particulars: 30 µM.
Experiment [2] deals with T1, Ubiquitin-activating enzyme e1, putative (Leishmania donovani (strain BPK282A1)) (UniProt E9BSI1).
T1 sequence (whole entry): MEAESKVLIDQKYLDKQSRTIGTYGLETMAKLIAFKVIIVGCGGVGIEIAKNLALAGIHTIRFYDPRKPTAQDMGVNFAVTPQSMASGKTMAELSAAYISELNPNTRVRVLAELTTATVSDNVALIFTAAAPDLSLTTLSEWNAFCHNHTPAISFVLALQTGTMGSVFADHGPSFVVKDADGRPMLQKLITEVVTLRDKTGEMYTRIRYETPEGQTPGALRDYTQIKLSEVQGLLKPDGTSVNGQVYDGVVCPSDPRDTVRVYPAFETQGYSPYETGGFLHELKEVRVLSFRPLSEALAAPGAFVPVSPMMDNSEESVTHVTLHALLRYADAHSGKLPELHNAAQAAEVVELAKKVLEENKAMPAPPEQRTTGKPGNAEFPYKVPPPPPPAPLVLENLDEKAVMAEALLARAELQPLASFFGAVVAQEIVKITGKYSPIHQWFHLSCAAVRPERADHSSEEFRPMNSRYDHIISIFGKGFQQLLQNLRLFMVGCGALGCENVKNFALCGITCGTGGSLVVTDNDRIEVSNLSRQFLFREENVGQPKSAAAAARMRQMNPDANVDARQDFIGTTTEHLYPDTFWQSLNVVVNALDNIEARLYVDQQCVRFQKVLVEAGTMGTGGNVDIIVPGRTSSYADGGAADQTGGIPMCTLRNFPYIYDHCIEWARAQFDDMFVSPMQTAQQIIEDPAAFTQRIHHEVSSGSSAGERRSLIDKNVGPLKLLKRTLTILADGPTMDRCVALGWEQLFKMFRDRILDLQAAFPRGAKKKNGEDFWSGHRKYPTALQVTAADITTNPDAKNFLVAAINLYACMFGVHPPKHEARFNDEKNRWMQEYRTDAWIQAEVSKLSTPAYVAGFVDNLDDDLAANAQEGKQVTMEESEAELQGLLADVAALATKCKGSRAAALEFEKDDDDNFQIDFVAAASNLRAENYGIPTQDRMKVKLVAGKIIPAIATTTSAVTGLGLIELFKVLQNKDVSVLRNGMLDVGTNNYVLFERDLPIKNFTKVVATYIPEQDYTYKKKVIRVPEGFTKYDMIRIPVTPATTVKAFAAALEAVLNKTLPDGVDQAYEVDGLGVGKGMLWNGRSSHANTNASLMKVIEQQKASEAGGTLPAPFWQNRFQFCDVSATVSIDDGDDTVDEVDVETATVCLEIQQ
Kind of experiment: Leishmania donovani Ubiquitin Activating Enzyme (LdE1). The experiment is classed as functional. As to conditions: 30 µM.

For experiment [3], the target named is T2, Aspartate--tRNA(Asp/Asn) ligase (Mycobacterium tuberculosis (strain ATCC 25618 / H37Rv)) (UniProt P9WFW3). Also: in the data most compounds retested in dose-response had high values.
T2 sequence (whole entry): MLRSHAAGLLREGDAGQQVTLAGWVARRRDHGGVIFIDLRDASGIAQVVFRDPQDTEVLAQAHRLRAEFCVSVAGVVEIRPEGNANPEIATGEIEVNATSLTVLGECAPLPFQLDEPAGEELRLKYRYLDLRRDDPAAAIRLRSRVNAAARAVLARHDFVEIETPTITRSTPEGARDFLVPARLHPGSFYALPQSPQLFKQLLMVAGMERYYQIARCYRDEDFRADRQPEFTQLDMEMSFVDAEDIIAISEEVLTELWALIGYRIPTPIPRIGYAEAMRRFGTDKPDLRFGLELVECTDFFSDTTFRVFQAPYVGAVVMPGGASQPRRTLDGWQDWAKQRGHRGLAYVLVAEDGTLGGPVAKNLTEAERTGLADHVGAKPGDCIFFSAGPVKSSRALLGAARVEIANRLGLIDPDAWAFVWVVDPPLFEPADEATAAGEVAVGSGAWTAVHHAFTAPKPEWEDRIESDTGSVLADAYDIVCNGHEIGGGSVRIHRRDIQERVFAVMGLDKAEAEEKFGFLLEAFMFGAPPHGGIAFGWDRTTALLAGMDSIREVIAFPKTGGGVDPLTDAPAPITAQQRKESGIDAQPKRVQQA
The experiment is described as follows: Assay for Asp RNA synthetase-1 from Mycobacterium tuberculosis. It counts as functional. Particulars: 30 µM.

Experiment [4] deals with Sialic acid-binding Ig-like lectin 9 (Homo sapiens) (UniProt Q9Y336). The experiment is described as follows: Hs-Siglec9 ALPHAscreen SOP 20170721. Particulars: 10 µM. In general terms: Bead proximity is the source of the signal in Alpha formats.
In another experiment the test system is Trypanosoma cruzi. The experiment is described as follows: Trypanosoma cruzi phosphomannomutase and mannose-1-phosphate guanylyltransferase assay. The experiment is classed as functional. Particulars: 10 µM.
In experiment [5] the target is T3, Arginase-2, mitochondrial (Homo sapiens) (UniProt P78540).
T3 sequence (whole entry): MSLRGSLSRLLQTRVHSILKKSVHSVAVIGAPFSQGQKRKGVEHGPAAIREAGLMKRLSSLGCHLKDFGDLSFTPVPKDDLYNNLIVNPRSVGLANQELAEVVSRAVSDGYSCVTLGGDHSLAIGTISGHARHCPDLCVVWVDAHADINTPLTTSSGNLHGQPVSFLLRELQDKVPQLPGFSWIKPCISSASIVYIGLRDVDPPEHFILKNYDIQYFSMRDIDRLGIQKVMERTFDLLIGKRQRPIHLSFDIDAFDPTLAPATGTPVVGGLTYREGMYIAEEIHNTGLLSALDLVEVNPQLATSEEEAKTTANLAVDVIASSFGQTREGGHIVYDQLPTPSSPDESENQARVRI
Kind of experiment: in vitro enzyme assay to detect the production of urea directly proportional to the activity of Arginase II. Also: in the data most compounds retested in dose-response had high values. It counts as functional. Particulars: 33.3 µM.

The target of experiment [6] is T4, Proteasome subunit beta (Trypanosoma cruzi) (UniProt O96673).
T4 sequence (whole entry): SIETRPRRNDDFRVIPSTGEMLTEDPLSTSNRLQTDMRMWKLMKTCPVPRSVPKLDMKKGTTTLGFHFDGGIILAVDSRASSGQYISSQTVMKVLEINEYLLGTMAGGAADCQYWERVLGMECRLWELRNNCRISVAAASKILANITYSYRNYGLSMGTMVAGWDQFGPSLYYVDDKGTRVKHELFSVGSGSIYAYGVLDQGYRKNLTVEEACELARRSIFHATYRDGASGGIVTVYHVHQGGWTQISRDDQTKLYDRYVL
Kind of experiment: Trypanosoma cruzi proteasome chymotrypsin-like activity (TcProtChymo) assay. Also: in the data most compounds retested in dose-response had high values. The experiment is classed as functional. Particulars: 9.37 µM.

The next experiment is filed under the species Homo sapiens. The experiment is described as follows: To identify inhibition of the IFN signalling (Jak-Stat) pathway via expression of an eGFP reporter gene under the control of an IFN-stimulated response element (ISRE) containing MxA promoter. It counts as functional. Particulars: 30 µM.
For experiment [7], the target named is Shiga toxin 2 (Escherichia coli O157:H7) (UniProt P09385+P09386). Kind of experiment: E. coli 0.157:H7 Shiga Toxin SOP - stx2 screening assay. It counts as functional. Particulars: 30 µM.
In experiment [8] the target is T5, Tyrosyl-tRNA synthetase, putative (Trypanosoma cruzi (strain CL Brener)) (UniProt Q4DSP6).
T5 sequence (whole entry): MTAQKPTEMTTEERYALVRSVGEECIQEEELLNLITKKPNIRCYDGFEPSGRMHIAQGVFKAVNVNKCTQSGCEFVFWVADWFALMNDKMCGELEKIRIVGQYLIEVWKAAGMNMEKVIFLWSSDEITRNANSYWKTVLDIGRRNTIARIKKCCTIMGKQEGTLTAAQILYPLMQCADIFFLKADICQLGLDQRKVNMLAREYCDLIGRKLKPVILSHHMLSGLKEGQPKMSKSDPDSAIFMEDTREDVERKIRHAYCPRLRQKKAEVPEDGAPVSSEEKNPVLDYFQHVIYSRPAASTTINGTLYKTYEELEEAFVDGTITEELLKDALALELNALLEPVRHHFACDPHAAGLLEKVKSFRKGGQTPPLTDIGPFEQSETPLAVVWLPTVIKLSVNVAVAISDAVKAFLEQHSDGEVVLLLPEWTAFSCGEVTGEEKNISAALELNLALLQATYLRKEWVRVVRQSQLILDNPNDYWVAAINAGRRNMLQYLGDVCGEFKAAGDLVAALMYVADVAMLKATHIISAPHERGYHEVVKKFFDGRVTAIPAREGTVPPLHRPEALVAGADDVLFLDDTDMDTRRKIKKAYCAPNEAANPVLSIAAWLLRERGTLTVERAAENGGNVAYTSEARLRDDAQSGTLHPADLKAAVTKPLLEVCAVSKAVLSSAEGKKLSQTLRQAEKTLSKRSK
The experiment is described as follows: Trypanosoma cruzi tyrosyl tRNA synthetase (TcYRS) _High Tyrosine SOP. Also: in the data most compounds retested in dose-response had high values. Particulars: 30 µM. It counts as functional.

Experiment [9] has as its target T5, Tyrosyl-tRNA synthetase, putative (Trypanosoma cruzi (strain CL Brener)). Kind of experiment: Trypanosoma cruzi tyrosyl tRNA synthetase (TcYRS) SOP. Particulars: 30 µM. It counts as functional.
Experiment [10] has as its target Chromo domain-containing protein 1 (Saccharomyces cerevisiae (strain ATCC 204508 / S288c) (Baker's yeast)) (UniProt P32657). Kind of experiment: ScCHD-1 Enzyme Inhibition Assay. Also: in the data most compounds retested in dose-response had high values. It counts as functional. Particulars: 30 µM.

Chromo domain-containing protein 1 (Saccharomyces cerevisiae (strain ATCC 204508 / S288c) (Baker's yeast)), sequence (P32657 whole entry, the tested form may be a part): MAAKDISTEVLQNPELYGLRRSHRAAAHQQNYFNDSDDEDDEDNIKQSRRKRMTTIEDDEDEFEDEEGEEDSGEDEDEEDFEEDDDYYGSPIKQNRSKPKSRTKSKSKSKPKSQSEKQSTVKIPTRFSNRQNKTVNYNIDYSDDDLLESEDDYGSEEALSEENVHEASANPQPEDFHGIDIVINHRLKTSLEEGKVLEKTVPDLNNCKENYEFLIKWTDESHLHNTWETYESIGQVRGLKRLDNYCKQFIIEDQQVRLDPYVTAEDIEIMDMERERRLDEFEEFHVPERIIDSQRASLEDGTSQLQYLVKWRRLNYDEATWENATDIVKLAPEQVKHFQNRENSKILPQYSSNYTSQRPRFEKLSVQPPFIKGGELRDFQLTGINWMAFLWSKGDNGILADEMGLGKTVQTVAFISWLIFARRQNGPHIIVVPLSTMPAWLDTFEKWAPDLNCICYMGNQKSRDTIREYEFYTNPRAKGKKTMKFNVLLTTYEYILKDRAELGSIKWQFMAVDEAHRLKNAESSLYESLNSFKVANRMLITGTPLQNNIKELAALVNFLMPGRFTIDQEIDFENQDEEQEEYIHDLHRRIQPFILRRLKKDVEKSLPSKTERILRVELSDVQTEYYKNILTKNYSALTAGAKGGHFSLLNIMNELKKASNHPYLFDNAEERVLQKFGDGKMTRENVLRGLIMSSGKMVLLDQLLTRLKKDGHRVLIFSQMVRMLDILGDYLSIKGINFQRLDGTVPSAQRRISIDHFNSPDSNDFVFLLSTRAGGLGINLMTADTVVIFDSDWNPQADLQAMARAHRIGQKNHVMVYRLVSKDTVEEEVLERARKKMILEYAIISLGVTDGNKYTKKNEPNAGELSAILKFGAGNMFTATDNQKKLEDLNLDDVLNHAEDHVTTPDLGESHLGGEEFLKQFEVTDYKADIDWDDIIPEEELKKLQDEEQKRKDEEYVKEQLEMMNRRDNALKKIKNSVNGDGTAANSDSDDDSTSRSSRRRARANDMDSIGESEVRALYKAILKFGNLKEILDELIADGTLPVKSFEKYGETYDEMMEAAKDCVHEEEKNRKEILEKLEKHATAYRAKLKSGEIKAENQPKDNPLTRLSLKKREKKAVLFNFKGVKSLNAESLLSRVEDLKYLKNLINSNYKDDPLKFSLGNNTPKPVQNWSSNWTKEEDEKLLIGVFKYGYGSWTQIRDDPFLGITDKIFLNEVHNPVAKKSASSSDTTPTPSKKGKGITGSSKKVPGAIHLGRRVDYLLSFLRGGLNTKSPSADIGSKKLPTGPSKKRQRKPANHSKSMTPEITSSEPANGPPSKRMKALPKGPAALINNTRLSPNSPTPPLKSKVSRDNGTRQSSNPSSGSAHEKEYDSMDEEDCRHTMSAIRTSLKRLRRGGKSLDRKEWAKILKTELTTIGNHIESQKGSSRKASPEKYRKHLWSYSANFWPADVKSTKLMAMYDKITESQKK
Sialic acid-binding Ig-like lectin 9 (Homo sapiens), sequence (Q9Y336 whole entry): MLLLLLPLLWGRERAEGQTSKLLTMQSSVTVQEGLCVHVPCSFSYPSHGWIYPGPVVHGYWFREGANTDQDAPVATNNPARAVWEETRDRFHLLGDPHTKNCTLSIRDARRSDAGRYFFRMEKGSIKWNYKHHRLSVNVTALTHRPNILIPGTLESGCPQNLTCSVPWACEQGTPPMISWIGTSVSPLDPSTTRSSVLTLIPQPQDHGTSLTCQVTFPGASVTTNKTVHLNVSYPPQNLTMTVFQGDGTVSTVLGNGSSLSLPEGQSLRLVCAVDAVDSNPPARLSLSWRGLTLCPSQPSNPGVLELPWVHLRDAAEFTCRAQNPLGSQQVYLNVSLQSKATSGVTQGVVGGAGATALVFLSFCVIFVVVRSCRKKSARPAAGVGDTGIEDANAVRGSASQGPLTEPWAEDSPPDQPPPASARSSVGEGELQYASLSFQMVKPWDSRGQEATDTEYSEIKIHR
Protein translocase subunit SecA (Escherichia coli (strain K12)), sequence (P10408 whole entry): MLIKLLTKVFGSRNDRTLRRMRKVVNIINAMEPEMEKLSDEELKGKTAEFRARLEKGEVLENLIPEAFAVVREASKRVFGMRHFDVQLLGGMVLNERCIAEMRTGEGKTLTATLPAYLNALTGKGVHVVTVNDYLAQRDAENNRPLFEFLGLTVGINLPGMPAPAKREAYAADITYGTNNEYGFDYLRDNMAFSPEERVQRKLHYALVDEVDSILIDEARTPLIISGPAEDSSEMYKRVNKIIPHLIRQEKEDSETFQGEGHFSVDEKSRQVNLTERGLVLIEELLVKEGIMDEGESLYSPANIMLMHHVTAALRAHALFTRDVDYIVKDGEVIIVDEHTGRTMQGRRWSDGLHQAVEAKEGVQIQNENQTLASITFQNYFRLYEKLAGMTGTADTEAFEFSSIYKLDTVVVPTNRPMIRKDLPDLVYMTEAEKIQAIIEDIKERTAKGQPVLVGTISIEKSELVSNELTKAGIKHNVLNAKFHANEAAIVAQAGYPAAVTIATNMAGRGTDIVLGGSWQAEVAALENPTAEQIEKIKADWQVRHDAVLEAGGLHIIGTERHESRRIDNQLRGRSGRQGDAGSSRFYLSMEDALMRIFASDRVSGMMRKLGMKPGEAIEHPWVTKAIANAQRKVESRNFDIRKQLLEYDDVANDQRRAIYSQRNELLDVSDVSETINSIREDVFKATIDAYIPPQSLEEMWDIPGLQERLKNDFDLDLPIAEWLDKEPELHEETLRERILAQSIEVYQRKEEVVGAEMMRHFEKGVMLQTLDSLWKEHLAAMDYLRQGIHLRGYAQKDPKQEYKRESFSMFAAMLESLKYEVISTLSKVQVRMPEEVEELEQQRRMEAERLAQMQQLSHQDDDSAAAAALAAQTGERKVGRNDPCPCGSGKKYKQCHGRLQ

As for `O=C1C[C@H]2[C@H](CCN2Cc2ccccn2)N1CC1CC1`, the Percent Effect in experiment [1] is -3.35%; in experiment [2] it was 11.7%; in experiment [3], 1.05%; in [4], -4.27%; in the experiment on Trypanosoma cruzi it was -5.25%; in [5], 5.02%. The Percent Effect is 12.4% in experiment [6]; 12.4% in the experiment listed under Homo sapiens; -21.2% in experiment [7]; 6.76% in experiment [8]; 2.5% in experiment [9]; -6.54% in [10].

Consider `C[C@@H]1C(=O)NC[C@H]2CN(Cc3ccsc3)C[C@H]21`, for which the Percent Effect in experiment [1] was -2.31%; in experiment [2] it was 3.9%; in experiment [3], -1.43%; in experiment [4], 1.3%; in the experiment with Trypanosoma cruzi it was 1.88%; in experiment [5], -0.457%. Besides, the Percent Effect in experiment [6] was -4.55%; in the experiment filed under Homo sapiens, -3.55%; in [7], -20.9%; in experiment [8], 6.76%; in experiment [9], 10%; in experiment [10], -9.75%.

Consider `Cc1noc(C)c1CN1CCCC2(CCN(C(=O)CC3CC3)C2)C1` (stereo unspecified), for which the Percent Effect in experiment [1] was -8.86%; in [2], 3.9%; in experiment [3] it was 1.46%; in experiment [4], 3.29%; in the experiment on Trypanosoma cruzi, -0.375%; in experiment [5], 2.74%. Moreover, the Percent Effect is 1.97% in [6]; 12.4% in the experiment listed under Homo sapiens; -4.85% in experiment [7]; 1.93% in experiment [8]; -10% in experiment [9]; -8.2% in experiment [10].

For the compound `CN1CCC2(CC1)C(=O)N(CC1CC1)c1ccccc12`, the Percent Effect is -2.83% in experiment [1]; 9.09% in experiment [2]; -2.3% in [3]; -0.296% in experiment [4]; -1.69% with Trypanosoma cruzi; 3.65% in experiment [5]. Besides, the Percent Effect was 1.12% in experiment [6]; 2.83% in the experiment listed under Homo sapiens; 4.66% in [7]; -0.966% in experiment [8]; 0% in experiment [9]; -9.03% in experiment [10].

As for `CCCn1cc(C(=O)N(C)Cc2nc(-c3ccccn3)no2)c(C)n1`, in [3], the Percent Effect was -0.218%.

`O=C(Nc1cccnc1)[C@@H]1C[C@H]2OCC[C@H]2N(Cc2ccsc2)C1`: the Percent Effect in experiment [1] is -6.23%; in [2] it was 9.09%; in [3] it was -1.88%; in experiment [4], 6.98%; in the experiment with Trypanosoma cruzi, 0.487%; in experiment [5] it was -0.81%. The Percent Effect was 13.7% in [6]; 0.767% in the experiment listed under Homo sapiens; -6.35% in [7]; 4.74% in [8]; 10.3% in experiment [9]; -2.28% in [10].
